# The source made the active and inactive calls.
# Assays:
# [1] = test system: Plasmodium falciparum Sir2 (PF13_0152, Sir2A); experiment: Plasmodium falciparum Sir2A binding compounds – biochemical, small-molecule microarray, 635 nm fluorescence, primary screen (AID 1098); settings: fluorescence 635 nm, higher = more signal;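 also: score merges spot fluorescence intensity with its signal-to-noise ratio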
# [2] = probe aDKK1 binding to arrayed compounds – biochemical, biotinylated probe, 635/667 nm fluorescence, primary screen (AID 1099); settings: small-molecule microarray, higher = more signal;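 also: score merges 667nm spot fluorescence with signal to noise across triplicate slides; reference of the scale not given here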
# [3] = probe aCHRDL2 binding to arrayed compounds – biochemical, biotinylated probe, 635/667 nm fluorescence, primary screen (AID 1100); settings: small-molecule microarray, higher = more signal
# [4] = change in splice reporter luminescence, either direction, cell-based, HEK293, spliceosome inhibition project, primary screen (AID 1101); settings: HEK293 splicing luciferase reporter, 24 h, higher = more signal, called active from +8 up or from −8 down;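 also: HEK293 cells carrying a splicing-competent luciferase reporter gene; test concentration not given here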
# [5] = molecular target: Fibroblast growth factor 10 (Homo sapiens) (UniProt O15520); experiment: compounds binding fibroblast growth factor 10 – biochemical, small-molecule microarray, 635 nm fluorescence, primary screen (AID 1102); settings: FGF10 binding, fluorescence 635 nm, higher = more signal
# Sequence of Fibroblast growth factor 10 (Homo sapiens) (O15520 whole entry, looked up): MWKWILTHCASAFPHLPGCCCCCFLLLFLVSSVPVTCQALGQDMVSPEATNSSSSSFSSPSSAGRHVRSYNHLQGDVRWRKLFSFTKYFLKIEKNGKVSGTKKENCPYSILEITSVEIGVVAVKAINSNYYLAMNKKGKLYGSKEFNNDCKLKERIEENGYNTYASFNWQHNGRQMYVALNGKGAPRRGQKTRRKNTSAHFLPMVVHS
# [6] = test system: glycogen synthase kinase-3 (GSK3A per assay name; protocol says GSK3B); experiment: compounds binding glycogen synthase kinase-3 – biochemical, small-molecule microarray, 635 nm fluorescence, GSK3A, primary screen (AID 1103); settings: fluorescence 635 nm, higher = more signal; also: the record names both GSK3A and GSK3B
# [7] = molecular target: Epidermal growth factor receptor (Homo sapiens) (UniProt P00533); experiment: compounds binding epidermal growth factor receptor – biochemical, small-molecule microarray, 635 nm fluorescence, primary screen (AID 1104); settings: EGFR binding, higher = more signal;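 also: score merges 667 nm emission intensity with spot signal to noise over triplicate slides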
# Sequence of Epidermal growth factor receptor (Homo sapiens) (P00533 whole entry, looked up): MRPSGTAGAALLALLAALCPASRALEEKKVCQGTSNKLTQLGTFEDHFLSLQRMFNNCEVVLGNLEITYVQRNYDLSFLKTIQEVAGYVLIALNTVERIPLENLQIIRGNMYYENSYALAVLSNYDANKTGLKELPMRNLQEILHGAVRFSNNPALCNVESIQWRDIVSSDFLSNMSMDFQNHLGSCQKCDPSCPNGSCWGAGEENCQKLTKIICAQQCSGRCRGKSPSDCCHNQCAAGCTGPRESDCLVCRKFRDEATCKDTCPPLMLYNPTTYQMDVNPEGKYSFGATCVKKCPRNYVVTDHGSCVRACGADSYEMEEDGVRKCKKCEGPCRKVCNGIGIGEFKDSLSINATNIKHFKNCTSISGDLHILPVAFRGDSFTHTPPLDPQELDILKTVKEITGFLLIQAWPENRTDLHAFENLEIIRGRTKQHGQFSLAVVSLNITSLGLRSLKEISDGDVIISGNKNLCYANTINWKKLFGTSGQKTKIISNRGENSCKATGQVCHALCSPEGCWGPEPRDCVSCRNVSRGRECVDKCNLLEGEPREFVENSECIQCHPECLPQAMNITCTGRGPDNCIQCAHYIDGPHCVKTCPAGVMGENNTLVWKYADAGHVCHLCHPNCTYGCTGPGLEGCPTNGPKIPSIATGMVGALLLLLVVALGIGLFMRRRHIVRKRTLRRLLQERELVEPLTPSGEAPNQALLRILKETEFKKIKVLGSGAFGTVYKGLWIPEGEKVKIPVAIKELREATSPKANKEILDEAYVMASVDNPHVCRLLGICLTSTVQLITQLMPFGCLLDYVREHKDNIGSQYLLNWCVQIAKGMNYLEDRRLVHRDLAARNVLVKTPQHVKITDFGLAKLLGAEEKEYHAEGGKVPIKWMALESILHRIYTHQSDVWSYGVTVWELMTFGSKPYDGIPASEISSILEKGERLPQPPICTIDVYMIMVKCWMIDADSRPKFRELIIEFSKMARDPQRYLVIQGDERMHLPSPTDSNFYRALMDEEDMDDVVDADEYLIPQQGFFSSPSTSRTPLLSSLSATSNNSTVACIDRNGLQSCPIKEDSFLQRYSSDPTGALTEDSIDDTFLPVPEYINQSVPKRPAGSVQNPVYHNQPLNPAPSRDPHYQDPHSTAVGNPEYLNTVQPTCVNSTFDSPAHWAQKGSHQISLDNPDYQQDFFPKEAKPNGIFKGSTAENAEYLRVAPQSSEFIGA
# [8] = molecular target: Follistatin-related protein 3 (Homo sapiens) (UniProt O95633); experiment: compounds binding follistatin-related protein 3 – biochemical, small-molecule microarray, 635 nm fluorescence, primary screen (AID 1105); settings: FSTL3 binding, higher = more signal;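 also: score merges emission near 667 nm and signal to noise per printed spot across three slides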
# Sequence of Follistatin-related protein 3 (Homo sapiens) (O95633 whole entry, looked up): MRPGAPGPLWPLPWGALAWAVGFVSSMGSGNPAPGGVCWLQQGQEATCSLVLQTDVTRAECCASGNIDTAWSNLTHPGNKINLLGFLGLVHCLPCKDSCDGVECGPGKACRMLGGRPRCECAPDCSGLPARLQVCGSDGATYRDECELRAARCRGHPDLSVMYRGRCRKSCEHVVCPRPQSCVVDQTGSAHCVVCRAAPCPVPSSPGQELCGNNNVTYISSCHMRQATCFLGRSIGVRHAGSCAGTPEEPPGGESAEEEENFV
# [9] = molecular target: Dickkopf-related protein 1 (Homo sapiens) (UniProt O94907); experiment: small molecules binding DKK1 protein – biochemical, small-molecule microarray, 635 nm fluorescence scan, primary screen (AID 1106); settings: higher = more signal;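 also: score merges emission near 667 nm with signal to noise over three replicate slides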
# Sequence of Dickkopf-related protein 1 (Homo sapiens) (O94907 whole entry, looked up): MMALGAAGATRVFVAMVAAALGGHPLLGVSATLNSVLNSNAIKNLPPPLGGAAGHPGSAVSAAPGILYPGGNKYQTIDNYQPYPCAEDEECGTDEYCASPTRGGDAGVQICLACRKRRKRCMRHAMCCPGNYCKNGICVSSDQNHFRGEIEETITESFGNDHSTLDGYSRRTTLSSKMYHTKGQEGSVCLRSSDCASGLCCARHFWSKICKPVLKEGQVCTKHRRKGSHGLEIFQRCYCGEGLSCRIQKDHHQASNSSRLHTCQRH
# [10] = test system: Inhibin beta A chain (activin A); experiment: small molecules binding activin A – biochemical, small-molecule microarray, 635 nm fluorescence scan, primary screen (AID 1107); settings: INHBA, higher = more signal;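 also: mouse activin A protein probed at 4.33 µg/mL on printed slides; score merges bound-protein fluorescence near 667 nm with spot signal-to-noise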
SMILES,composite z-score [1],composite z-score [2],composite z-score [3],z-score [4],composite z-score [5],composite z-score [6],composite z-score [7],composite z-score [8],composite z-score [9],composite z-score [10]
COC(=O)[C@@]1(Cc2ccc(OC)cc2)[C@H]2c3cc(C(=O)N4CCCC4)n(C[C@H](O)CO)c3C[C@H]2CN1C(=O)c1ccccc1,1.06,0.642,0.913,1.19 (inactive),0.974,-0.681,-0.352,-0.519,-0.385,0.903
O=C1C2C=CC(C(O)c3ccc(-c4ccccc4)s3)N(Nc3ccccc3F)C2C(=O)N1c1ccccc1 (stereo not given),0.913,1.22,1.27,0.25 (inactive),0.772,0.806,0.247,0.817,0.0154,0.948
O=C1OCCC=C[C@H]2OC34C=CCN(c5ccc6ccccc6c5)C(=O)[C@H]3N(CCCCCCO)C(=O)[C@@H]4C12 (stereo not given in full),0.924,-0.0082,0.187,-0.225 (inactive),-0.916,-0.817,-1.07,-0.917,-1.26,0.56
Cc1ccc(S[C@]2(C(=O)NCc3ccccc3)CC(=O)N(Cc3cc(C(F)(F)F)cc(C(F)(F)F)c3)[C@@H]2c2ccc(CO)cc2)cc1,1.3,-0.614,-0.711,0.0364 (inactive),-0.431,-0.817,-0.662,-0.247,-0.422,0.283
CCCCC(=O)N(Cc1ccccc1F)[C@@H]1CC(C(=O)NCCO)=C[C@H](Oc2c(I)cc(CO)cc2OC)[C@H]1O,1.09,-0.22,-0.327,-0.0457 (inactive),1.46,1.34,0.91,1.13,1.96,0.535
C=CCC(OC(C)=O)[C@@H]1[C@@H](N(Cc2ccc(-c3ccccc3)cc2)C(=O)c2ccc(C)cc2)c2cc(OCCCO)ccc2N1C(=O)c1ccc2ccccc2n1 (stereo not given in full),-0.124,-0.053,0.529,-1.84 (inactive),-0.0241,-0.609,-0.236,-0.374,-0.144,1.39
O=C1OCCC/C=C\[C@H]2OC34C=CCN(CCN5CCOCC5)C(=O)[C@H]3N(CCO)C(=O)[C@@H]4C12 (stereo not given in full),1.66,-0.214,0.0583,-1.15 (inactive),-0.506,-0.707,-0.676,-1.14,-0.507,-0.68
[N-]=[N+]=NCc1ccccc1C[C@]1(C(=O)N2CCOCC2)N=C(c2ccc(OCCCO)cc2)O[C@H]1c1ccccc1,0.947,0.102,0.904,-1.18 (inactive),1.39,0.551,-0.458,0.223,-0.774,0.275
COCCn1c(C(=O)N2CCCC2)cc2c1C[C@H]1CN(C(=O)c3ccccc3)[C@@](Cc3ccc(OC)cc3)(C(=O)OC)[C@@H]21,0.994,1.41,1.44,-1.82 (inactive),0.344,0.194,-0.224,0.682,-0.223,1.06
Cc1ccc(F)cc1S(=O)(=O)N[C@@H]1CCN(Cc2ccc(C(F)(F)F)cc2)C1,-0.245,0.735,-0.565,0.169 (inactive),-0.425,-1.41,-0.444,-0.769,0.0494,-0.127
CN(C)CCCN1C(=O)[C@@]2(c3ccc([N+](=O)[O-])cc3)CC(=O)N(C3CCCCC3)[C@@H]2c2ccc(CO)cc21,-0.34,-0.0972,0.196,-0.447 (inactive),0.835,-0.808,0.108,-0.0207,-0.162,0.731
COC(=O)[C@@]1(Cc2ccc(OC)cc2)[C@H]2c3cc(C(=O)N(C)C)n(Cc4ccc(OC)c(OC)c4)c3C[C@H]2CN1C(=O)c1ccccc1,0.851,0.476,1.16,-2.25 (inactive),0.81,1.28,0.149,0.943,-0.649,0.807
O=C(N1CCCCC1)[C@]1(CCS(=O)(=O)c2ccccc2)N=C(c2ccc(OCCCO)cc2)O[C@@H]1c1ccccc1,1.26,1.02,1.08,0.25 (inactive),0.997,1.31,-0.0354,0.536,-0.142,1.29
C=C(CCCC)C(=O)CC[C@H](OC(C)=O)c1ccc(CO)o1,0.621,-0.402,-0.456,-1.14 (inactive),0.123,0.2,-0.567,-0.139,-0.0639,1.24
COc1ccc([Si](C)(C)[C@@H]2[C@@H](CCn3cc([C@H](O)c4ccccc4)nn3)O[C@]3(C(=O)N(C)c4ccccc43)[C@H]2C)cc1,0.839,-0.202,0.28,0.0848 (inactive),0.0782,0.11,0.0033,-0.291,0.0052,0.283
CN1C(=O)C2C=CC(C(O)C=Cc3ccc([N+](=O)[O-])cc3)N(N3CCCCC3)C2C1=O (stereo not given),1.38,1.6,1.34,1.47 (inactive),0.928,1.28,0.726,1.1,0.256,1.35
C=CCC(OC(C)=O)[C@@H]1[C@@H](N(Cc2ccc(-c3cccc(C(F)(F)F)c3)o2)C(=O)c2ccc(C)cc2)c2cc(OCCCO)ccc2N1C(=O)c1ccc2ccccc2n1 (stereo not given in full),0.273,-0.164,0.253,0.168 (inactive),0.453,-0.124,-0.0487,0.483,0.381,1.4

SMILES,composite z-score [1],composite z-score [2],composite z-score [3],z-score [4],composite z-score [5],composite z-score [6],composite z-score [7],composite z-score [8],composite z-score [9],composite z-score [10]
CN1C(=O)C2C(C1=O)C1C=C(c3ccc(CO)cc3)C2C(C2CC2)N1Cc1cc2c(cc1Br)OCO2 (stereo not given),1.65,0.0878,0.886,0.0287 (inactive),0.966,1.14,0.482,1.22,0.334,1.22
CCOC(=O)C=Cc1cccc(OC)c1O,-0.0095,-0.349,0.165,-1.98 (inactive),-0.96,-0.073,-1.71,-0.631,-1.77,-0.4
C=CCC(OC(C)=O)[C@@H]1[C@@H](N(Cc2ccc(-c3cccc(C(F)(F)F)c3)o2)C(=O)Cc2ccc(OC)cc2)c2cc(OCCCO)ccc2N1C(=O)Cc1ccc(OC)cc1 (stereo not given in full),0.294,-0.22,0.373,-1.94 (inactive),-0.593,-1.7,-0.719,-0.391,-0.227,0.925
[N-]=[N+]=NCc1ccccc1[C@@H]1OC(c2ccc(OCCCO)cc2)=N[C@]1(Cc1ccccc1N=[N+]=[N-])C(N)=O,1.48,0.367,1.16,0.352 (inactive),1.38,1.27,-0.0099,0.995,0.259,1.06
[N-]=[N+]=NCc1ccccc1[C@H]1OC(c2ccc(OCCCO)cc2)=N[C@@]1(Cc1ccccc1)C(=O)O,0.208,0.213,0.884,-1.01 (inactive),0.621,0.51,0.0378,0.47,-0.213,1.25
C=CCC(OC(C)=O)[C@@H]1[C@@H](N(Cc2cc3ccccc3o2)C(=O)c2cccc3ccccc23)c2cc(OCCCO)ccc2N1C(=O)Cc1ccc(OC)cc1 (stereo not given in full),0.495,0.136,0.0527,-1.04 (inactive),0.568,0.12,0.24,0.579,0.429,1.2
CCCCCCC#C[Si](O[C@H](c1ccccc1)c1cn([C@H](C)c2ccccc2)nn1)(C(C)C)C(C)C,0.693,-0.167,-0.365,-0.209 (inactive),0.547,0.565,0.483,0.841,1.25,0.327
C=CCC(OC(C)=O)[C@@H]1[C@@H](N(Cc2cc3ccccc3o2)C(=O)c2ccc(-c3ccccc3)cc2)c2cc(OCCCO)ccc2N1C(=O)Cc1ccc2ccccc2c1 (stereo not given in full),-0.366,-0.172,0.351,0.121 (inactive),-0.0752,-0.418,-0.227,-0.187,-0.251,1.2
CC(C)(C)OC(=O)CC[C@]1(C(=O)NCC(O)CO)N=C(c2ccc(OCCCO)cc2)O[C@H]1c1ccccc1CN=[N+]=[N-] (stereo not given in full),0.982,1.27,1.33,0.121 (inactive),1.5,0.554,-0.256,0.676,-0.0583,0.487
CN1C(=O)C2C=CC(C(O)C(C)(C)C)N(Nc3ccccc3)C2C1=O (stereo not given),1.24,-0.108,0.211,1.06 (inactive),-0.0353,-0.0258,-0.639,-0.543,-0.406,0.941
C=CCC(OC(C)=O)[C@@H]1[C@@H](N(Cc2cc3ccccc3o2)C(=O)c2ccc(C)cc2)c2cc(OCCCO)ccc2N1C(=O)c1ccc(-c2ccccc2)cc1 (stereo not given in full),-0.433,-0.228,0.118,-3.23 (inactive),0.161,-0.291,0.0009,0.363,0.111,1.32
CC[C@@H]1C=C(C(=O)O)[C@H](c2ccc(C(C)C)cc2)N1S(=O)(=O)c1ccc(C)cc1,1.25,1.1,0.86,-0.0593 (inactive),1.08,1.15,0.001,1.18,-0.172,0.769
COCCCNC(=O)[C@@]1(Cc2ccccc2I)c2ccccc2C(=O)N(Cc2ccccc2)[C@H]1c1ccc(CO)cc1,-0.67,-0.113,0.394,-0.356 (inactive),-1.25,-1.43,-2.16,-1.56,-1.41,-1.59
CC(C)OC(=O)C1=CCC(c2cccc(Cl)c2)O1 (stereo not given),1.58,-0.306,0.461,-2.49 (inactive),-1.34,-0.33,-1.71,-0.715,-2.24,-1.41
O=c1cccc(-c2ccc3ccccc3c2)o1,-0.271,0.216,0.591,-0.823 (inactive),-0.0487,-0.964,0.0697,-0.0172,-0.139,1.15
COc1ccc([Si](C)(C)[C@@H]2[C@@H](CCO)O[C@]3(C(=O)N(Cc4cccc(N(C=O)c5ccccc5)c4)c4ccccc43)[C@H]2C)cc1,0.883,0.0396,0.541,-2.49 (inactive),-0.0644,0.364,-0.222,-0.0339,-0.0116,1.03
CC(c1ccccc1)C(O)C1C=CC2C(=O)N(c3ccccc3)C(=O)C2N1Nc1ccccc1F (stereo not given),0.308,0.535,1.09,-1.02 (inactive),0.356,0.214,-0.0346,0.683,-0.526,0.913

# From PubChem BioAssay
